# Experimental data as given in PubChem BioAssay AID504332 (National Center for Advancing Translational Sciences (NCATS), 2011).
# Hit rate of the full screen: of about 350,000 compounds, about 31,000 (8.9%) were called active. Not shown: some 15% with an inconclusive outcome. Calls follow the shape of the dose curve; as a rule, active = well fitted inhibition curve with a large enough effect; inconclusive = small, poorly fitted or top-dose-only effect; inactive = no such curve, though single readings can be large or run the other way. The list comes from a sample in which actives are over-represented; it also holds similar structures and randomly drawn compounds.
# Target: Histone-lysine N-methyltransferase EHMT2 (Homo sapiens) (UniProt Q96KQ7)
# Assay: qHTS Assay for Inhibitors of Histone Lysine Methyltransferase G9a; also: nearly all actives have a fitted effect of over 75% in size
# Settings: G9a H3K9 monomethylation, AlphaScreen, 2 h; series mostly up to 59 µM; activity, negative = inhibition: at the top concentration
# Method in brief: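 Quantitative HTS format: methyltransferase activity on a biotin-tagged H3K9 peptide is measured by AlphaScreen, using a rabbit anti-monomethyl-H3K9 antibody with streptavidin donor and anti-IgG acceptor beads. Final levels are 20 nM enzyme, 500 nM peptide, 20 uM SAM; 2 h RT.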
# % is scaled to controls: 0 for no effect and ±100 for the full control effect; potency is read from the fitted curve at half-maximal effect.
# Chain of Histone-lysine N-methyltransferase EHMT2 (Homo sapiens) (Q96KQ7 913-1193 limits assumed): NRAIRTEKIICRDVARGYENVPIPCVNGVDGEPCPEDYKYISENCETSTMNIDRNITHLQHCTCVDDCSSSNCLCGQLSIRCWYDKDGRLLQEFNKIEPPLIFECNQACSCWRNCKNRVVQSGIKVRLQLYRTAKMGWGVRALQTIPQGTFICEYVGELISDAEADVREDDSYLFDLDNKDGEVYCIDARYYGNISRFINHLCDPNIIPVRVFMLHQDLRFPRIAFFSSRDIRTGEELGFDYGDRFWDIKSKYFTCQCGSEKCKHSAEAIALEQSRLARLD
SMILES,"activity, negative = inhibition",Potency
CCOc1ccc(Nc2nc(Cl)nc(N3CCN(c4ccc(OC)cc4)CC3)n2)cc1,,12.6 µM (active)
CCc1ccc(C2CC(=O)c3c([nH]c(C(=O)OCc4ccc(C)cc4)c3C)C2)cc1 (stereo unspecified),-1.01% (inactive),
CC1CCc2sc(C(=O)NCC(c3ccco3)N3CCCCC3)cc2C1 (stereo unspecified),4.92% (inactive),
CCc1nnc(NC(=O)c2c(O)c3c([nH]c2=O)CCCC3)s1,27.8% (inactive),
COc1ccc(-c2nc(CN3CCN(c4ncccn4)CC3)c(C)o2)cc1C,12.2% [at 102 µM] (inactive),
Cc1ccc(CN2CC(C(=O)NNC(=O)Cn3ccc(C(F)(F)F)n3)CC2=O)cc1 (stereo unspecified),-2.67% [at 12.7 µM] (inactive),
CCc1ccccc1NC(=O)CSc1nnc([C@@H](NC(=O)OC(C)(C)C)C(C)C)o1,10.1% [at 2.33 µM] (inactive),
COc1ccc(CCNC(=O)Cn2c(=O)cc(C(F)(F)F)c3c(C)nn(C)c32)c(OC)c1,2.52% (inactive),
CSc1ccc(S(=O)(=O)NCc2ccc(Cl)cc2)cc1,15.9% [at 12.7 µM] (inactive),
COc1ccccc1N1CC(C(=O)NCCN2C(=O)S/C(=C\c3cccnc3)C2=O)CC1=O (stereo unspecified),2.97% [at 12.7 µM] (inactive),
Cc1ccc(S(=O)(=O)N2[C@@H](c3ccccc3F)C(C(=O)O)=CC[C@H]2c2ccc(Cl)cc2)cc1,-0.77% [at 2.33 µM] (inactive),
CCn1cc(C(=O)NCc2ccc(C)cc2)c(=O)c2cc(S(=O)(=O)N3CCc4ccccc4C3)ccc21,-3.65% (inactive),
CC(=O)Nc1ccc(NC(=O)c2ccc3c(c2)C(=O)N(c2ccccc2C)C3=O)cc1,,39.8 µM (active)
COc1cccc(CNC(=O)C2CCC(CNS(=O)(=O)c3cccs3)CC2)c1 (stereo unspecified),-20% (inactive),
COc1ccccc1CNC(=O)Cn1nc(C)c2nn(-c3ccc(Cl)cc3)c(C)c2c1=O,10.4% (inactive),
O=C(c1cccs1)N1CCC(c2nc3ccccc3s2)CC1,,39.8 µM (active)
C=CCn1c(=S)sc2c(=O)[nH]c(C)nc21,-0.441% [at 102 µM] (inactive),
CC(C)OCCCn1c(SCC(=O)c2ccccc2)nc2c(sc3ccccc32)c1=O,-2.03% (inactive),
COC(=O)c1ccc(CSc2ccc3nnc(-c4ccccc4)n3n2)o1,-17.6% (inactive),
Cc1ccccc1C(=O)Nc1nnc(S(=O)(=O)N(C)c2ccc(Cl)cc2)s1,-0.311% (inactive),
CSCCC1NC2(C(=O)Nc3ccc(Cl)cc32)[C@@H]2C(=O)N(C3CCCC3)C(=O)[C@H]12 (stereo partly specified),,50.1 µM (active)
CC1CN(CCOc2ccccc2[N+](=O)[O-])CC(C)O1 (stereo unspecified),,10 µM (active)
Cc1ccc(NC(=O)Cc2nc(COC(=O)C(C)NS(=O)(=O)c3ccc(C)cc3)cs2)cc1 (stereo unspecified),-6.75% [at 12.7 µM] (inactive),
O=C(OCc1cc(=O)n2ccsc2n1)C1(c2ccc(Cl)cc2)CC1,2.61% [at 12.7 µM] (inactive),

SMILES,"activity, negative = inhibition",Potency
N#Cc1ccccc1S(=O)(=O)N1CCN(Cc2c(O)ccc3ccccc23)CC1,-0.103% [at 2.33 µM] (inactive),
CCOC(=O)c1sc(NC(=O)CSc2ncccn2)c(C#N)c1C,-13.3% [at 12.7 µM] (inactive),
CC(C)(C)OC(=O)Nc1ccc([C@@H](NC(=O)OC(C)(C)C)C(=O)OC(C)(C)C)cc1,9.51% [at 0.501 µM] (inactive),
CCCCNc1ccc(-c2nc(-c3ccncc3)no2)cc1[N+](=O)[O-],-26.7% (inactive),
Cc1ccc(CC(=O)N(C)CC(=O)N(CC(C)C)c2c(N)n(CC(C)C)c(=O)[nH]c2=O)cc1C,10.8% [at 2.33 µM] (inactive),
COc1ccc(C(=O)N(Cc2ccccc2)c2ccc(C)cc2)cc1S(=O)(=O)N1CCOCC1,8.07% [at 0.501 µM] (inactive),
COc1ccc(-c2nc(CN3CCC(C(=O)NCc4ccccc4)CC3)c(C)o2)cc1OC,3.45% (inactive),
Cc1nn(CC(=O)N2CCN(c3cccc(C(F)(F)F)c3)CC2)c(=O)c2cc3sccc3n12,-1.49% (inactive),
O=C(Cn1ncn2nc(-c3cccs3)cc2c1=O)NCc1cccc(Br)c1,-32.8% (inactive),
O=S(=O)(Nc1cc(Cl)ccc1N1CCOCC1)c1ccccc1Cl,13.1% [at 2.33 µM] (inactive),
COc1ccc(N2C(=O)C3C(C2=O)C(C(=O)c2ccccc2)N2CCCC32)cc1 (stereo unspecified),,10 µM (active)
O=C(/C=C/c1cccc([N+](=O)[O-])c1)OCC(=O)N1CCOCC1,12.5% [at 12.7 µM] (inactive),
Cc1c(-c2cccc(NC(=O)C(C)(C)C)c2)nc2ncccn12,9.24% (inactive),
COc1ccc(-c2cn3c(n2)sc2cc(C(=O)Nc4ccccc4F)ccc23)cc1,5.43% (inactive),
O=C(NC(Cc1ccccc1)C(=O)N1CCCC(C(F)(F)F)C1)c1ccccc1 (stereo unspecified),-2.41% [at 102 µM] (inactive),
O=C(COC(=O)CNC(=O)C1CCCCC1)NCc1ccccc1,3.72% [at 12.7 µM] (inactive),
COc1ccccc1CN1CCNC(=O)C1CC(=O)N(C)CC1CCOCC1 (stereo unspecified),13.6% [at 0.0925 µM] (inactive),
CN(C(=O)COC(=O)c1ccc(Br)o1)c1c(N)n(Cc2ccccc2)c(=O)[nH]c1=O,-30.9% [at 0.501 µM] (inactive),
CC1CC(=O)Nc2ccccc2N1C(=O)COc1ccc2cc(Br)ccc2c1 (stereo unspecified),-5.57% [at 2.33 µM] (inactive),
CCCNC(=S)N1CCC(NC(=O)c2ccc(OC)cc2)CC1,28.9% [at 102 µM] (inactive),
O=C1NC(c2cccc(Cl)c2)Nc2ccccc21 (stereo unspecified),-1.01% [at 102 µM] (inactive),
O=C(NCCS(=O)(=O)NCc1ccc(Cl)cc1)c1ccccc1,-7.35% [at 102 µM] (inactive),
CC(C)(C)c1ccc(Oc2ccc(N)cc2)cc1,,50.1 µM (active)
Cc1ccc(-c2nc(-c3cccnc3)sc2CC(=O)Nc2ccc(C)c(Cl)c2)cc1,,8.91 µM (active)

SMILES,"activity, negative = inhibition",Potency
CC1(C)SC2c3ccccc3C(=O)N2[C@@H]1C(=O)NCc1ccco1 (stereo partly specified),-4.15% (inactive),
O=C(Nc1cccc(C(F)(F)F)c1)c1cnccn1,7.12% [at 102 µM] (inactive),
COc1ccccc1CNC(=O)CS(=O)(=O)c1cccc2nsnc12,3.96% (inactive),
COc1cccc(COC(=O)C2CCN(S(=O)(=O)c3ccc(Cl)cc3)CC2)c1OC,-3.42% (inactive),
C=CCNC(=S)/N=c1/ccccn1Cc1ccccc1,,31.6 µM (active)
O=C(C1CCCO1)N1CCC(c2nc3ccccc3[nH]2)CC1 (stereo unspecified),-28.9% [at 12.7 µM] (inactive),
COc1ccccc1C(=O)NCC(=O)NCCSc1ccc(Br)cc1,2.21% (inactive),
COc1ccc(N(Cc2ccccc2)S(=O)(=O)c2cccc(C(=O)O)c2)cc1,-2.97% (inactive),
Brc1ccccc1CN1CCC(Cc2ccccc2)CC1,,44.7 µM (active)
COc1cc(/C=N/O)ccc1OCc1ccc([N+](=O)[O-])cc1,-5.67% (inactive),
COC(=O)c1ccccc1NC(=O)CSc1ccccn1,2.13% (inactive),
CCOc1ccccc1NC(=O)c1ccc2c(c1)CCN2S(=O)(=O)c1ccc(C)cc1,4.28% (inactive),
Cc1ccc(F)cc1NC(=O)c1cccc(N(C)C)c1,13.5% (inactive),
O=C(NCc1ccccc1Cl)C1CCC(CNc2c(N3CCCCC3)c(=O)c2=O)CC1 (stereo unspecified),22.5% [at 102 µM] (inactive),
COc1ccc(NS(=O)(=O)c2cccc(C(=O)NCCc3ccc(S(N)(=O)=O)cc3)c2)cc1,9.68% [at 12.7 µM] (inactive),
Cc1csc2nc(COC(=O)c3ccc(NC(=O)COc4ccccc4F)cc3)cc(=O)n12,6.31% [at 12.7 µM] (inactive),
CCN(C(=O)Cn1cc(S(=O)(=O)N2CCN(c3ccccc3F)CC2)c2ccccc2c1=O)c1ccc(C)c(C)c1,-32.2% (inactive),
COc1ccc(C2=NOC(Cn3nc(C(=O)NCc4ccc5c(c4)OCO5)cc3-c3ccccc3)C2)cc1 (stereo unspecified),1.74% [at 2.33 µM] (inactive),
O=C(NCC(c1ccco1)N1CCc2ccccc21)c1cccc(F)c1 (stereo unspecified),,50.1 µM (active)
CSCCC(NC(=O)COc1ccccc1)C(=O)N(C)CC(=O)Nc1ccc(C)cc1 (stereo unspecified),-0.305% (inactive),
O=C(CNCc1ccco1)Nc1cc(S(=O)(=O)N2CCOCC2)ccc1N1CCCC1,,50.1 µM (active)
O=C(N/N=C/c1cc(Cl)cc([N+](=O)[O-])c1O)C(O)(c1ccccc1)c1ccccc1,,28.2 µM (active)
COc1ccc(C(=O)OC(C)C(=O)NC2CCCC2)cc1S(=O)(=O)N1CCOCC1 (stereo unspecified),22.8% [at 12.7 µM] (inactive),
CC(=NCc1ccco1)c1c(C(F)(F)F)[nH]n(-c2nc3ccccc3s2)c1=O,1.72% [at 12.7 µM] (inactive),

SMILES,"activity, negative = inhibition",Potency
CCOc1cc(-c2nnc(SCC(=O)NC3CCCCC3)nc2-c2ccc(OC)c(OCC)c2)ccc1OC,,8.91 µM (active)
COc1ccc(CNC(=O)CS(=O)Cc2nc(-c3cccc(C)c3)oc2C)cc1 (stereo unspecified),-38.3% (inactive),
O=C(NC(=O)N1CCOCC1)c1ccccc1,-4.57% (inactive),
O=C1NN(c2ccccc2)C(=O)/C1=C/c1ccc(-c2cccc(C(=O)O)c2)o1,,39.8 µM (active)
COCCCNC(=O)c1ccc(NC(=O)c2nsc3ccccc23)cc1,2.19% (inactive),
O=C(Nc1ccc(N2CCN(C(=O)c3ccccc3)CC2)c(Cl)c1)c1cccnc1,-6.61% (inactive),
FC(F)(F)c1nc2ccccc2nc1N/N=C/c1ccc(Cl)cc1,48.3% (inactive),
Cc1nn(CC(=O)NCCc2ccccc2)c(=O)c2c1sc1ccccc12,-28.2% (inactive),
CC(OC(=O)CCCc1c[nH]c2ccccc12)C(=O)Nc1ccc(S(N)(=O)=O)cc1 (stereo unspecified),14.8% [at 0.501 µM] (inactive),
N#Cc1ccc(C(=O)OCC(=O)NC(=O)NC2CCCCC2)cc1,13.4% [at 2.33 µM] (inactive),
CCN(CC)S(=O)(=O)c1ccc2[nH]c(=O)cc(C(=O)N(C)C3CCS(=O)(=O)C3)c2c1 (stereo unspecified),-11.9% (inactive),
CC1=C(C(N)=O)C(c2ccc(Br)cc2)n2ncnc2N1 (stereo unspecified),-24.4% [at 102 µM] (inactive),
c1nnc2c3c4c(sc3ncn12)CCC4,-3.04% (inactive),
CCOc1ccc(NC(=O)c2nc(SCC)ncc2Cl)cc1,-3.51% [at 102 µM] (inactive),
COc1ccc(-c2nnc3ccc(SCc4ccccc4)nn23)cc1,,70.8 µM (active)
Cc1ccc(C(=O)N2CCN(C(=O)N3CCOCC3)CC2)cc1,-4.57% (inactive),
CCN(CC(=O)Nc1ccc(S(=O)(=O)N2CCCC2)cc1)CC(=O)Nc1cccc(OC)c1,,31.6 µM (active)
N#Cc1ccc(OCC(=O)NC(=O)NC2CCS(=O)(=O)C2)cc1 (stereo unspecified),-2.17% [at 12.7 µM] (inactive),
COc1cc(Br)cc2cc(S(=O)(=O)c3ccccc3)c(=O)oc12,-44.4% (inactive),
CCc1ccccc1N1C(=O)CN(S(=O)(=O)CC)CC1(C)C(=O)NC1CCCCC1 (stereo unspecified),-17.2% (inactive),
N#Cc1ccc(N2Cc3ccccc3/C2=N/C(=O)Nc2ccc(Cl)cc2)cc1,3.53% (inactive),
Cc1ccc(NC(=O)C(C)OC(=O)Cc2c[nH]c3ccccc23)cc1S(=O)(=O)N1CCOCC1 (stereo unspecified),,35.5 µM (active)
COc1ccc(NC(=O)Nc2cccc3cccnc23)cc1,-19.4% [at 102 µM] (inactive),
COC(=O)COc1ccc2c(c1C)O/C(=C\c1ccco1)C2=O,,8.91 µM (active)
